Assay outcomes: PubChem, The Scripps Research Institute Molecular Screening Center
Shown are actives, neighbours in structure and some others; about 3.5% of the full set was active somewhere.
FBW7 act: activators of human E3 ligase FBW7. AlphaScreen FBW7–phospho-cyclin E peptide binding, activator screen. normalized activity (activation), % at 26.1 µM. hit rate 0.13% among 650,000. AID 1259310; in the data active = normalized activity above about 1.9%;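 also: purified mutant Fbw7 with reduced substrate affinity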
GPR151 ag: activates the human receptor GPR151; Q8TDV0; hit rate 1% among 650,000; activation, % at 11.2 µM; AID 1508602; PathHunter beta-arrestin GPR151 cells, luminescence; in the data active = activation above about 4.9%;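 also: 0% = median of compound wells and 100% = cells with positive control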
MITF inh: inhibitors of human MITF | O75030 | AlphaScreen MITF homodimerization, bead proximity signal | AID 1259374 | inhibition, % at 2.6 µM | hit rate 0.91% among 650,000; in the data active = inhibition above about 50%;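 also: 0% = vehicle wells with protein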
Target sequence (O75030 whole entry, looked up): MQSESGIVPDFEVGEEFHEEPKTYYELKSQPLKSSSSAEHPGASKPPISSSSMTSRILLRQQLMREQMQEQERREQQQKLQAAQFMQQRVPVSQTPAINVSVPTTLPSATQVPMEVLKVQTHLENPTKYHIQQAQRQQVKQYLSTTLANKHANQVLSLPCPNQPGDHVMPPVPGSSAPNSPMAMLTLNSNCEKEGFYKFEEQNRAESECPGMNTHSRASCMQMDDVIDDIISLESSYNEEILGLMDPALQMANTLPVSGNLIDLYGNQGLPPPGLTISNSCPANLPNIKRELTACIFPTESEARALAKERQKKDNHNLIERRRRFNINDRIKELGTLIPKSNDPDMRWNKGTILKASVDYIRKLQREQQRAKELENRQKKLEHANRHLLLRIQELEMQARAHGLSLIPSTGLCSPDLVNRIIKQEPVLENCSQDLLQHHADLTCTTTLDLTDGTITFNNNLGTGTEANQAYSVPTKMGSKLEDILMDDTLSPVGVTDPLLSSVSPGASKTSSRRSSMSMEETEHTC
TEAD-YAP block: TEAD-YAP interaction inhibition. HEK-TIYL cells, TEAD-Gal4/YAP UAS-luciferase luminescence. hit rate 1.4% among 640,000. AID 1259422. inhibition, % at 9.12 µM; in the data active = inhibition above about 32%;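 also: 0% = median of test compound wells and 100% = reference inhibitor wells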
* = called active by the depositor.

SMILES	FBW7 act	GPR151 ag	MITF inh	TEAD-YAP block
COc1ccccc1CNc1ccc(C(=O)Nc2ccc(C(C)C)cc2)cc1[N+](=O)[O-]	0	0	-2	-8
COCCNc1nccn2c(-c3ccccc3CO)cnc12	0	0	16	0
COc1ccc(NC(=O)C(=O)NCC2CCCN2S(=O)(=O)c2ccc(C)cc2)cc1 (stereo not drawn)	0	2	-15	61*
N/C(=N\N=C\c1c(O)ccc2ccccc12)c1ccccn1	-1	-2	11	60*
Oc1cccc(/C=N/n2c(-c3ccccc3)n[nH]c2=S)c1	0	0	17	11
Nc1ncnc(N/N=C/c2ccc3ncccc3c2)c1[N+](=O)[O-]	0	-1	13	86*
COc1ccc(S(=O)(=O)N(CC(=O)NCCc2ccc(OC)c(OC)c2)c2ccc(C)cc2)cc1	0	-1	1	36*
O=C1C=CC(=NS(=O)(=O)c2cccc(C(=O)O)c2)C=C1	0	-1	64*	-2
COc1ccc(/C(C)=N/Nc2nncc3ccccc23)cc1	0	-1	-6	33*
Cc1nn(-c2ccccc2)c2sc(C(=O)Nc3ccc(Cl)cc3)cc12	0	0	0	-2
CCC(CC)NC(=O)c1cc(=O)c2ccccc2o1	0	-1	14	-7
Cc1cc(/C=C2/C(=N)N3C(=NC2=O)SN=C3S(C)(=O)=O)c(C)n1-c1ccccc1F	1	-1	15	3
CC1=Nc2cc(C(=O)NCCCOC(C)C)ccc2Sc2ccccc21	0	1	-2	38*
COc1cc(/C=C2\SC(NC(C)=O)=NC2=O)cc(OC)c1OC	0	-1	-13	-7
Oc1ccc(CCNc2nc(NCCN3CCOCC3)nc3c2ncn3-c2ccccc2)cc1	0	-2	7	37*
C=CCNCCOCCOc1cccc(OCC)c1	0	1	13	-2
CC(=O)c1c(C)[nH]c(C(=O)CSc2nnnn2-c2cccc(C)c2)c1C	0	2	11	33*
COC(=O)c1ccc(NCN2C(=O)C3CC=CCC3C2=O)cc1 (stereo not drawn)	0	0	8	5
C/C(Cn1nc([N+](=O)[O-])cc1C)=N/NC(=O)c1cc(O)c(O)c(O)c1	0	0	56*	8
COc1ccc(CCNC(=O)CNC(=O)c2nn(-c3ccc(OC)c(OC)c3)c(=O)c3ccccc23)cc1OC	0	0	1	40*
CC(=O)c1cccc(-c2nc(NCCO)c3ncn(C(C)C)c3n2)c1	0	2	16	55*
CCN(CC)C1=CC(=[N+]2CCCC2)CC(C)(C)C1	0	1	10	60*
CCC1CCC(c2ccc(C3=N/C(=C/C(C)=C/c4ccccc4)C(=O)O3)cc2)CC1 (stereo not drawn)	0	0	-5	2
CCOC(=O)CNC(=O)c1ccc(C(C)C)cc1	0	-2	4	48*
C(=N\Nc1nnnn1-c1cccc2ccccc12)/c1ccncc1	0	1	-2	1
SMILES	FBW7 act	GPR151 ag	MITF inh	TEAD-YAP block
Cc1ccc(C)c(N2CCN(S(=O)(=O)c3ccc(F)c(C(=O)Nc4cccc(Cl)c4C)c3)CC2)c1	1	-2	16	-6
CSCCC(NC(N)=O)C(=O)NNC(=S)Nc1ccc(SC(F)F)cc1 (stereo not drawn)	0	0	10	-4
Cc1ccc(C)c(-c2csc(NC(=O)c3ccc(S(=O)(=O)N4CCOCC4)cc3)n2)c1	0	0	-7	42*
Cc1cc(C)c(C#N)c(SC2CC(=O)N(c3ccccc3)C2=O)n1 (stereo not drawn)	1	0	3	38*
CCOc1ccc(Nc2cc(C)nc3ccc(OC)cc23)cc1	0	1	11	12
CC(=O)c1ccc(OCC(=O)NCC2Cc3c(F)ccc(-c4ccncc4)c3O2)cc1 (stereo not drawn)	0	4	0	33*
CC1CCN(Cc2cc(Cl)c(O)c3ncccc23)CC1	0	1	98*	85*
O=C(NCc1nnc(SCc2cccc(F)c2)o1)c1ccccc1	0	0	5	56*
CC1CN(c2ncnc3scc(-c4ccc(Br)cc4)c23)CC(C)O1 (stereo not drawn)	0	2	-5	-11
O=c1c2ccccc2nc2c3ccccc3c(NCCN3CCOCC3)nn12	0	1	-5	74*
Cc1ccc([N+](=O)[O-])cc1N1C(=O)C2CC=C(Cl)CC2C1=O (stereo not drawn)	0	0	-6	-2
COc1ccc(C(=O)Nc2ccc(-c3cn4ccsc4n3)cc2)c(OC)c1	2.0*	0	-5	-15
NC(=O)c1sc2nc3c(c(-c4ccco4)c2c1N)CCC3	0	2	-5	44*
O=C(Nc1ccc(C23CC4CC(CC(c5ccccc5)(C4)C2)C3)cc1)c1cccs1	0	2	7	15
CC1CCc2c(sc3nnn(CC(=O)NCc4cccs4)c(=O)c23)C1 (stereo not drawn)	0	1	8	43*
Oc1ccc(/C=N/N/C(=N/c2ccccn2)c2ccccn2)c(O)c1	-2	-4	45	59*
CCOc1ccccc1CNc1ncnc2c1nc1n2CCCCC1	0	0	-1	41*
Cc1ccc(N(CC(=O)NC2CCCC2)S(C)(=O)=O)c(C)c1	0	1	5	5
COc1ccc(C(=O)N/N=C(/C)c2ccc(OC)cc2OC)cc1	0	1	4	-31
O=C(Cc1ccc(N2CCC(NCCn3ccnc3)CC2)cc1)NCc1ccccc1	0	1	5	47*
O=C(/C=C/Nc1ccccc1F)c1cccs1	0	-1	10	38*
C/C(=N/NC(=O)c1cc([N+](=O)[O-])cc([N+](=O)[O-])c1)c1ccc(O)cc1O	-1	1	3	14
O=C(c1cn(-c2ccccc2)nc1-c1cccc(Cl)c1)N1CCOCC1	0	1	4	5
c1cc(N2CCCC2)ccc1CN1CCc2nncn2CC1	0	0	-12	0
Cc1cccc(C(=O)Nc2nc3ccccc3[nH]2)c1	0	-5	7	32*
SMILES	FBW7 act	GPR151 ag	MITF inh	TEAD-YAP block
O=C1CC(c2cccc(Br)c2)c2c(ccc3ccccc23)N1 (stereo not drawn)	0	0	5	51*
Cn1nc(CC(=O)Nc2ccc3c(c2)OCCO3)c2ccccc2c1=O	0	-1	-6	50*
Cc1cc(-c2cn[nH]c2C2CCCN(C(=O)C(C)(C)C)C2)on1 (stereo not drawn)	0	0	8	-20
COc1ccc(C2=NN3C(C2)c2cccc(OC)c2OC3c2ccc(OC)cc2)cc1 (stereo not drawn)	0	-1	-3	-59
CN(C)c1ccc(CNc2ccc(-c3nc4ccccc4s3)cc2)cc1	0	-3	12	31
Cc1ccc(/C=C2\SC(=S)N(/N=C/c3cc([N+](=O)[O-])ccc3O)C2=O)o1	-1	0	74*	3
O=C(COc1ccc(Cl)cc1Br)Nc1nccs1	0	-8	-2	89*
O=S(=O)(NCc1ccncc1)c1ccc(Br)s1	0	4	-8	34*
O=C(COc1ccccc1-c1ccccc1)NN=C1CCCC1	0	2	5	61*
O=C(O)c1cccc(COc2ccc(CO)cc2)c1	0	-8	-21	79*
O=C(O)c1ccc(N/N=C/c2c(F)cccc2Cl)cc1	0	-8	2	36*
